Screening results (PubChem)
ssDAF-12 act – S. stercoralis DAF-12 nuclear receptor activators, primary screen, cell-based, luminescence, HEK293, GRIP1 co-expression, lit1-tk-luc; HEK293 ssDAF-12/GRIP1 lit1-tk-luc reporter; % of 3 µM dafachronic acid response; activation, % at 6.8 µM; 370,000 compounds, 1% hits;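 active = activation above the mean over all tested compounds plus 3 SD, cut at about 0.9% in these data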;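 note: 0% = DMSO-only wells and 100% = 3 µM delta7-dafachronic acid wells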
GAA850 FXN act – FXN promoter activators, primary screen, cell-based, luciferase luminescence, HEK293 lucGAA850; HEK293 lucGAA850 FXN promoter luciferase reporter, 24 h; percent of 10 µM SAHA response; activation, % at 6 µM; 360,000 compounds, 0.56% hits; AID 540364, 2011;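 active = activation above the average of all compounds screened plus 3 SD, cutoff fixed separately per campaign, cut at about 7.5% in these data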;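 note: 0% = DMSO wells and 100% = 10 µM SAHA wells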
hcDAF-12 act – H. contortus DAF-12 nuclear receptor activators, primary screen, cell-based, luminescence, HEK293, lit1-tk-luc reporter; HEK293 hcDAF-12 lit1-tk-luc reporter; 0% DMSO, 100% Δ7-dafachronic acid; activation, % at 6.8 µM; 370,000 compounds, 1.4% hits; AID 652067, 2013;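 active = activation above the mean of all tested compounds plus 3 SD, cut at about 5.5% in these data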;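 note: 100% = response to 3 µM Δ7-dafachronic acid high control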
hgDAF-12 ag – H. glycines DAF-12 receptor agonists, primary screen, cell-based, luminescence, HEK293, GAL4 fusion, UAS-luciferase; Nuclear hormone receptor DAF-12 (Heterodera glycines), GAL4 fusion; HEK293 GAL4-hgDAF12 UAS-luciferase reporter, agonist luminescence; normalized to butyrate control; activation, % at 6.8 µM; 370,000 compounds, 1.8% hits; AID 687014, 2013;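 active = activation above a cutoff set at the mean of all screened compounds plus 3 SD, cut at about 10% in these data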;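 note: 0% = DMSO wells and 100% = sodium butyrate wells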
DAX1 inh-1 – DAX1 (NR0B1) inhibitors on StAR promoter, primary screen, cell-based, luminescence, SF-1 (NR5A1), full-length DAX-1. HEK293T StAR-luciferase reporter, SF-1/DAX-1 repression relief. inhibition, % at 6.8 µM. 370,000 compounds, 1.1% hits. AID 652010, 2013;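 active = inhibition above the mean over all tested compounds plus 3 SD, cut at about 3.6% in these data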;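 note: 0% = DAX-1 cells with DMSO and 100% = cells lacking DAX-1 with DMSO; higher inhibition means more luminescence from relief of DAX-1 repression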
DAX1 inh-2 – DAX1 (NR0B1) inhibitors, primary screen, cell-based, HEK293, Gal4-DAX1, luciferase luminescence. 340,000 compounds, 0.99% hits. inhibition, % at 6.75 µM. HEK293 Gal4-DAX1 luciferase reporter. Nuclear receptor subfamily 0 group B member 1 (Homo sapiens), P51843. AID 504766, 2011;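 active = inhibition above the mean over all tested compounds plus 3 SD, cut at about 4.2% in these data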;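 note: 0% = DAX1-transfected cells with DMSO and 100% = empty-vector control cells with DMSO; inhibition shows as a rise in luminescence from relieved DAX1 repression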
Target sequence (P51843 207-470 limits assumed): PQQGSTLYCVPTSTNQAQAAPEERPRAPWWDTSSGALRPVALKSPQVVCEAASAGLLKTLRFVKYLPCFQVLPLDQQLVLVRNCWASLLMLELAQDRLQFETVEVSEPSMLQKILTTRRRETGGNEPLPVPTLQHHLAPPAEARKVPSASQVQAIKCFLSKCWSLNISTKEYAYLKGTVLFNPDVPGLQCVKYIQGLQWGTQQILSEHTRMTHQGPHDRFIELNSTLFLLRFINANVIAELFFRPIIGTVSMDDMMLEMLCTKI
GAA30 FXN cntr – GAA30 FXN promoter activators, confirmation, counter-screen for GAA850 frataxin promoter activator project, cell-based, luminescence, HEK293, lucGAA30, triplicate; shares compounds with GAA850 FXN act; HEK293 lucGAA30 FXN promoter luciferase, 24 h; DMSO = 0%, 5 µM ipriflavone = 100%; activation, % at 6 µM; 1,900 compounds, 66% hits;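 active = mean activation above the mean of solvent-only control wells plus 3 SD, cut at about 22% in these data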;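 note: counterscreen of GAA850 promoter hits where activity marks nonselective or luminescence artifacts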
FXN GAA850 conf – FXN GAA850 promoter activators in reporter cells, confirmation, cell-based, luminescence, HEK293 lucGAA850, triplicate; HEK293 lucGAA850 FXN promoter luciferase reporter, 24 h; 100% = activation by SAHA; activation, % at 6 µM; AID 588351, 2011; shares compounds with GAA850 FXN act; 1,900 compounds, 86% hits;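 active = mean activation above a set limit taken from the primary screen, cut at about 8% in these data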;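 note: 0% = DMSO wells and 100% = 10 µM SAHA wells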
* = called active by the depositor; . = no result shown. Shown are actives, neighbours in structure and some others; about 4.5% of the full set was active somewhere.

SMILES | ssDAF-12 act | GAA850 FXN act | hcDAF-12 act | hgDAF-12 ag | DAX1 inh-1 | DAX1 inh-2 | GAA30 FXN cntr | FXN GAA850 conf
COC(=O)c1cc(Br)c(N)cc1OC | -1 | 2 | -3 | 1 | 0 | 0 | . | .
CCOc1cc(/C=N/n2cnnc2)ccc1O | -1 | 1 | 6.5* | 0 | 0 | 0 | . | .
CC(=O)Nc1ccc2c(c1)Cc1cc(N3C(=O)C=CC3=O)ccc1-2 | -1 | 11* | 0 | 5 | 0 | 0 | -85 | -6
C(=NOCCc1ccccc1)c1ccccn1 | 0 | 5 | 0 | 7 | 2 | 2 | . | .
COc1cc(OC)cc(-c2cc3cc(F)ccc3cn2)c1 | -1 | 8.0* | 2 | 6 | 1 | 0 | 95* | 36*
O=C(NCc1cccnc1)NC1(C(F)(F)F)Oc2ccc(Cl)cc2O1 (stereo unspecified) | . | 12* | . | . | . | 0 | 26* | 18*
CC(C)C[C@@]12C(=O)N(c3cccc(F)c3)C(=O)N1[C@H](c1ccc(Cl)cc1)[C@@H]1C(=O)N(C3CCCCC3)C(=O)[C@@H]12 | 0 | 16* | -1 | 3 | 0 | 0 | 25* | 14*
COc1ccc(C2=Nn3c(nnc3C3CCCCC3)SC2)cc1OC | -2 | 13* | -5 | -8 | 0 | -1 | 14 | 13*
O=C(Nc1nc2ncccn2c1-c1ccc(F)cc1)c1ccc(F)cc1 | -1 | . | -2 | 1 | -2 | . | . | .
CCOC(=O)CC[C@@H]1CC[C@]2(CCCN(C(=O)C3CCCC3)C2)O1 | -1 | . | 2 | 3 | 0 | . | . | .
COc1ccc(NC(=S)c2ccccc2)cc1 | -1 | 3 | 1 | 8 | 2 | 1 | . | .
O=C(CC1CCCC1)N[C@H](C(=O)N1CCC[C@H]1C(=O)NC1CCCC1)c1ccccc1 | -1 | . | -2 | -1 | 0 | . | . | .
Nc1n[nH]c(N)c1N=Nc1ccc(F)cc1 | -1 | 2 | 0 | 3 | 1 | 1 | . | .
OCCN1CCCC12CCC(c1ccccc1)CC2 (stereo unspecified) | -1 | . | 0 | 1 | 0 | . | . | .
COC(=O)c1sccc1NC(=O)COc1ccccc1Cl | 0 | 7.9* | 3 | 5 | 0 | 0 | 81* | 29*
CC(C)c1ccc(NC(=O)OC2CCC23CCC(c2ccccc2)CC3)cc1 (stereo unspecified) | 0 | . | -1 | 3 | . | . | . | .
O=C(CN1CCCc2ccccc21)NCc1ccc(Cl)cc1 | 0 | . | 2 | 2 | 1 | . | . | .
COc1ccc(C2=Nn3c(nnc3-c3ccccc3)SC2)cc1OC | -1 | 9.5* | -1 | -2 | 0 | -1 | 22* | 18*
O=C(NC(CC(=O)N1CCN(c2ccccc2)CC1)c1ccccc1)c1ccccc1 (stereo unspecified) | -2 | -2 | -2 | -2 | -1 | 2 | . | .
COc1cc(C2NC(=O)NC(C)=C2C(=O)OCc2ccccc2)ccc1O (stereo unspecified) | -1 | 8.9* | 0 | -1 | 1 | 0 | -3 | 10*
O=C(/C=C/c1ccccc1[N+](=O)[O-])c1ccccc1Br | -1 | 9.0* | 3 | 5 | 0 | -1 | 75* | 43*
CCOC(=O)/C=C/COc1ccccc1[N+](=O)[O-] | -2 | 8.3* | 2 | 1 | -1 | 0 | 89* | 27*
O=C(NN=C1CCCCCCCCCCC1)c1cccnc1 | -1 | 0 | 0 | 2 | 0 | 1 | . | .
Cc1ccc2[nH]c(C(=O)Nc3ccc(F)cc3)cc2c1 | -1 | 3 | -1 | 3 | 0 | 0 | . | .
CC(=O)Nc1ccc(Oc2nc(-c3cccnc3)nc3sc4c(c23)CCCC4)cc1 | . | 0 | . | . | . | 0 | . | .
SMILES | ssDAF-12 act | GAA850 FXN act | hcDAF-12 act | hgDAF-12 ag | DAX1 inh-1 | DAX1 inh-2 | GAA30 FXN cntr | FXN GAA850 conf
COc1ccc(-c2ccc(=O)n(Cc3cc(=O)n4ccccc4n3)n2)cc1 | -1 | 8.1* | -1 | -2 | 0 | 2 | 20 | 8.8*
CCOC(=O)CN=C(NS(=O)(=O)c1ccc(Cl)cc1)c1ccccc1 | -1 | 0 | -2 | 0 | 0 | 1 | . | .
CCCCCN1CCCCC(NC(=O)c2ccc3ccccc3c2)C1=O (stereo unspecified) | -1 | . | -1 | 2 | 0 | . | . | .
CN1C2=N[C@@H](c3ccc4c(c3)OCO4)CC(=O)N2/C(=C\c2ccccc2)[C@@H]1c1ccccc1 | -2 | . | -2 | -6 | . | . | . | .
CC(=O)Nc1c(-c2ccc(C)cc2)nc2ncccn12 | -1 | . | -1 | 0 | 1 | . | . | .
COc1ccc(/C(C)=N/NC(=O)C(NC(=O)c2ccccc2)c2n[nH]c(=O)c3ccccc23)c(OC)c1 (stereo unspecified) | 0 | 5 | 0 | 1 | -1 | 2 | . | .
Cc1ccc(NN2C(=O)C=C(c3ccc(Cl)cc3)C2=O)cc1 | -1 | 9.5* | 4 | -2 | -1 | -1 | -6 | 18*
